{"source": "PubChem BioAssay (NCATS)", "note": "Results filed as inconclusive are left out. The source made the active and inactive calls. The call rests on the fitted dose curve; in most records, active means well fitted cell-killing curve with a large enough effect; inconclusive means small, poorly fitted or top-dose-only effect, or effect the other way; inactive means flat fitted curve, though single readings scatter. On the % scale 0 is the no-effect control and ±100 the full control effect; potency means the concentration at half of the fitted maximal effect."}
{"test_system": "CAOV3", "assay": "Primary qHTS to identify gynecologic anti-cancer compounds using libraries of approved drugs and bioactive compounds (AID 1345084); further: nearly all actives have a fitted effect of over 55% in size", "conditions": "Gynecologic cancer cell panel viability, ATPlite luminescence, 48 h; series mostly up to 57.5 µM; activity change, negative = cytotoxicity: at the top concentration", "from_the_text": "National Center for Advancing Translational Sciences [NCATS] Assay Overview: Chemotherapeutic drug responses vary from cancer to cancer and from patient to patient. These variations could be caused by a number of factors including patient genomic background, tumor mutations, tumor heterogeneity, and aspects of drug treatment. Chemotherapeutic drug resistance is also a common issue and can lead to ineffective treatment and patient death. Here we have profiled the cell killing effects of thousands of compounds to characterize the responses in three gynecological cancers, identify cancer-selective compounds, and understand the diversity of responses to these compounds from pan-cancer suppressors to single cell line selective compounds. In this assay, we screened a 7,914 compound drug library that included approved drug and bioactive compounds in six ovarian, three cervical, and […] placental cancer cell lines using the ATPlite assay for cell viability. […] The cervical cancer cell lines included HeLa, Ca Ski, and C-33 A. The placental cancer cell lines included JEG-3. HEK 293T cells were used as the control cell line to determine the selectivity index. ATPlite is a luminescence based assay reliant on the conversion of a luciferase substrate to light in the presence of ATP. As a cytotoxic compound will suppress growth and decrease the number of cells, the concentration of ATP will decrease, and less light signal will be detected in the well.\nAssay Protocol Summary: 1,000 cells in 4 uL of media were dispensed into white, solid bottom 1536-well plates using a Multidrop Combi (Thermo Scientific). The Assay plates were incubated for 16 hours at 37 C with 5% CO2 in assay plates, followed by the addition of 23 nL of DMSO or drug dissolved in DMSO. Each compound was assayed in five concentrations (0.092, 0.46, 2.3, 11.5, and 57.5 uM), using the automated Wako 1536 Pin Tool workstation and incubated at 37 C with 5% CO2 48 hours. 4 uL of ATPlite, the ATP monitoring reagent, was then added to the each well of the assay plates using the Multidrop Combi reagent dispenser followed by incubation for 15 minutes at room temperature. The resulting luminescence was measured using the ViewLux plate reader."}
{"smiles": "COc1ccc(N(C(=O)Oc2c(C)cccc2C)c2ccnc(Nc3ccc(N4CCN(C)CC4)cc3)n2)c(OC)c1", "activity change, negative = cytotoxicity": "0.235% (inactive)"}
{"smiles": "COC(C)(C)CCCC(C)C/C=C/C(C)=C/C(=O)OC(C)C", "note": "(stereo not given)", "activity change, negative = cytotoxicity": "-0.0184% (inactive)"}
{"smiles": "COC1=C[C@@H]2[C@@H]3Cc4ccc(OC)c(O)c4[C@]2(CCN3C)CC1=O", "activity change, negative = cytotoxicity": "8.41% (inactive)"}
{"smiles": "CCCCCCCCCC(CC)c1ccc(S(=O)(=O)O)cc1", "note": "(stereo not given)", "activity change, negative = cytotoxicity": "-3.47% [at 116 µM] (inactive)"}
{"smiles": "Nc1c(Cl)c(Cl)c(Cl)c(Cl)c1Cl", "activity change, negative = cytotoxicity": "15.2% [at 116 µM] (inactive)"}
{"smiles": "CCN(CC)C(=O)c1ccc(C2=CC3(CCNCC3)Oc3cccc(O)c32)cc1", "activity change, negative = cytotoxicity": "1.09% (inactive)"}
{"smiles": "CC(=O)[O][Hg][c]1ccccc1", "Potency": "3.55 µM (active)"}
{"smiles": "O=C1C=CC[C@@H]2[C@H]3CCCN4CCC[C@@H](CN12)[C@@H]34", "activity change, negative = cytotoxicity": "-4.14% (inactive)"}
{"smiles": "CCc1c(C(=O)C(N)=O)c2c(OCC(=O)O)cccc2n1Cc1ccccc1", "activity change, negative = cytotoxicity": "-5.44% (inactive)"}
{"smiles": "Cc1[nH]nc2ccc(-c3cncc(OC[C@@H](N)Cc4c[nH]c5ccccc45)c3)cc12", "Potency": "1.12 µM (active)"}
{"smiles": "c1cc2ccc3cccc4ccc(c1)c2c34", "activity change, negative = cytotoxicity": "0% [at 116 µM] (inactive)"}
{"smiles": "CS(=O)(=O)c1ccc(C(=O)C2C(=O)CCCC2=O)c([N+](=O)[O-])c1", "activity change, negative = cytotoxicity": "-2.31% [at 116 µM] (inactive)"}
{"smiles": "CCOP(=O)(NC(C)C)Oc1ccc(SC)c(C)c1", "note": "(stereo not given)", "activity change, negative = cytotoxicity": "6.48% [at 116 µM] (inactive)"}
{"smiles": "O=C(O)c1cc(Oc2ccc(C(F)(F)F)cc2Cl)ccc1[N+](=O)[O-]", "activity change, negative = cytotoxicity": "0.0653% (inactive)"}
{"smiles": "O=S(=O)(O)C(F)(F)C(F)(F)C(F)(F)C(F)(F)F", "activity change, negative = cytotoxicity": "-3.59% [at 116 µM] (inactive)"}
{"smiles": "CCCCOC(=O)c1ccccc1C(=O)OCc1ccccc1", "activity change, negative = cytotoxicity": "2.82% [at 116 µM] (inactive)"}
{"smiles": "O=S(=O)(c1ccc(Cl)cc1)c1ccc(Cl)cc1", "activity change, negative = cytotoxicity": "-14.9% [at 116 µM] (inactive)"}
{"smiles": "Cc1ccccc1-n1c(Cn2ncc3c(N)ncnc32)nc2cccc(C)c2c1=O", "activity change, negative = cytotoxicity": "18.5% (inactive)"}
{"smiles": "Fc1cc(Br)ccc1CBr", "activity change, negative = cytotoxicity": "5.02% (inactive)"}
{"smiles": "CC1(C)CC/C(=C/c2ccc(Cl)cc2)C1(O)Cn1cncn1", "note": "(stereo not given)", "activity change, negative = cytotoxicity": "-4.25% [at 116 µM] (inactive)"}
{"smiles": "O=C1C(I)=CC(=C(c2cc(I)c(O)c(I)c2)c2ccccc2C(=O)O)C=C1I", "activity change, negative = cytotoxicity": "19.7% (inactive)"}
{"smiles": "O=C(N[C@@H](COc1ccc2[nH]c(=O)[nH]c2c1)c1ccccc1)c1cccn(Cc2ccc(F)c(F)c2)c1=O", "activity change, negative = cytotoxicity": "-43.2% (inactive)"}
{"smiles": "CN1CCN(c2ccc([N+](=O)[O-])c3no[n+]([O-])c23)CC1", "activity change, negative = cytotoxicity": "-20.2% (inactive)"}
{"smiles": "Cc1c(C(=O)Nc2cccc(C(F)(F)F)c2)cc(-c2ccccc2)n1CCCN1CCOCC1", "activity change, negative = cytotoxicity": "4.38% (inactive)"}
{"smiles": "O=C(NCC1CCOCC1)c1cnc(Nc2ccc(Cl)cc2Cl)nc1C(F)(F)F", "activity change, negative = cytotoxicity": "-1.47% (inactive)"}
{"smiles": "CCO/N=C(\\CC)C1=C(O)CC(c2c(C)cc(C)cc2C)CC1=O", "note": "(stereo not given)", "activity change, negative = cytotoxicity": "1.28% [at 116 µM] (inactive)"}
{"smiles": "C=CC(=O)NCNC(=O)C=C", "activity change, negative = cytotoxicity": "18% [at 116 µM] (inactive)"}
{"smiles": "CC(Cc1ccc(O)cc1)NCC(O)c1cc(O)cc(O)c1", "note": "(stereo not given)", "activity change, negative = cytotoxicity": "-4.83% (inactive)"}
{"smiles": "O=[N+]([O-])c1c2ccccc2cc2ccccc12", "activity change, negative = cytotoxicity": "0% [at 116 µM] (inactive)"}
{"smiles": "CCOC(=O)Nc1ccc(NCc2ccc(F)cc2)cc1N", "activity change, negative = cytotoxicity": "4.2% (inactive)"}
{"smiles": "CCCCCCCCCCCCCCCC[N+](C)(C)C", "Potency": "8.91 µM (active)"}
{"smiles": "S=C(NC1CCCCC1)N1CCC(c2cnc[nH]2)CC1", "activity change, negative = cytotoxicity": "7.63% (inactive)"}
{"smiles": "CCNC(=O)C[C@@H]1N=C(c2ccc(Cl)cc2)c2cc(OC)ccc2-n2c(C)nnc21", "activity change, negative = cytotoxicity": "-3.11% (inactive)"}
{"smiles": "O=[N+]([O-])/N=C1\\NCCN1Cc1ccc(Cl)nc1", "activity change, negative = cytotoxicity": "2.37% (inactive)"}
{"smiles": "CCC(=O)O[C@@H]1C=C2CCC3C(CCC4(C)C3CC[C@@H]4OC(=O)CC)C2CC1", "note": "(stereo not given in full)", "activity change, negative = cytotoxicity": "7.39% (inactive)"}
{"smiles": "CCCCC(CC)COC(=O)c1ccccc1C(=O)OCC(CC)CCCC", "note": "(stereo not given)", "activity change, negative = cytotoxicity": "2.48% [at 116 µM] (inactive)"}
{"smiles": "Nc1ccc(Sc2ccc(N)cc2)cc1", "activity change, negative = cytotoxicity": "-17% [at 116 µM] (inactive)"}
{"smiles": "Nc1ccc(Cl)cc1", "activity change, negative = cytotoxicity": "1.81% [at 116 µM] (inactive)"}
{"smiles": "C1CCC(NC2CCCCC2)CC1", "activity change, negative = cytotoxicity": "2.95% (inactive)"}
{"smiles": "CC1=C(C(=O)O)N2C(=O)[C@@H](N)[C@H]2SC1", "activity change, negative = cytotoxicity": "6.82% [at 25.3 µM] (inactive)"}
